What follows are compounds tested against PEG-3 (UniProt Q6IN02) (assay: inhibition of PEG-3 promoter-driven reporter – cell-based, HeLa, luciferase, CREF/GAPDH counter-screen panel, dose response (AID 624167)). Conditions: CREF/GAPDH counter-screens; HeLa PEG-Prom luciferase reporter, overnight, run 1, dose range 1, at 100 µM (top of the series) unless noted.
Chain of PEG-3 (Q6IN02 whole entry, looked up): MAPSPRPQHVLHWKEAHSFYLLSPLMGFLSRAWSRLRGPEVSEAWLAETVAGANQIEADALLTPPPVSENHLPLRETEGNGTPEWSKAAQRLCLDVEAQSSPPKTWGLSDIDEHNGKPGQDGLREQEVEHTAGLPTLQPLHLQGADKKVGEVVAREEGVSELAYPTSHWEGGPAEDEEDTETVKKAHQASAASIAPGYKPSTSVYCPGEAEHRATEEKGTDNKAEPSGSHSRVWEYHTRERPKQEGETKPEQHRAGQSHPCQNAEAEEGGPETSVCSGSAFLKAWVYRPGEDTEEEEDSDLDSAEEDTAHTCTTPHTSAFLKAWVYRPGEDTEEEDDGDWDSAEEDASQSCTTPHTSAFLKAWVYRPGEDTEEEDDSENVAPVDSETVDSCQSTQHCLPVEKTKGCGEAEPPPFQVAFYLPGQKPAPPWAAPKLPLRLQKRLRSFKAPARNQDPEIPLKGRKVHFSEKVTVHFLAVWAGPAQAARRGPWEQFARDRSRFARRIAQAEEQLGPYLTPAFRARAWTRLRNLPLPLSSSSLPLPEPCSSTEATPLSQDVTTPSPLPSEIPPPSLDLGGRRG

| SMILES | inhibition [%] |
| --- | --- |
| COC1=C(Br)C(=O)c2ncccc2C1=O | 99.3 |
| Cc1ccc(-c2cc3c(N=O)c4ccccc4c-3n[nH]2)cc1 | 75.1 |
| CC(=O)NC(c1ccc(Cl)cc1)c1ccc2cccnc2c1O (centres undefined) | 97.5 |
| CCCCC(=O)NC(c1ccc(OC)cc1)c1ccc2cccnc2c1O (centres undefined) | 73.4 |
| Cc1cccc(C)c1NC(=O)c1nc(S(=O)(=O)Cc2ccccc2)ncc1Cl | 102 |
| CN(C)CC1CCC/C(=C\c2ccc(OC(=O)c3ccc(Cl)cc3)cc2)C1=O (centres undefined) | 97.7 |
| CCCC(=O)NC(c1ccc(OC)cc1)c1ccc2cccnc2c1O (centres undefined) | 66.6 |
| CN(C)c1ccc(/C=C/c2ccc3c4ccccc4ccc3[n+]2-c2ccccc2)cc1 | 99.3 |
| CN(C)c1ccc(/C=C(\C#N)c2ccccn2)cc1 | 81.8 |
| O=C(O)c1ccc(N/N=C/c2ccc3nccnc3c2)cc1 | 101 |
| Cc1nc(-c2ccc(NC(=O)c3ccco3)cc2)cs1 | 98.9 |
| COc1ccccc1CNCC(O)Cn1c2ccccc2c2ccccc21 (centres undefined) | 102 |
| C/C(=N\NC(=O)c1cc(C2CC2)nc2ccccc12)c1ccc(O)cc1O | 59.9 |
| CCc1ccc(/C=C2\SC(=S)N(CCCC(=O)NC3=NCCS3)C2=O)cc1 | 96 |
| O=C(Nc1nc2cc3c(cc2s1)OCCO3)C1=COCCO1 | 99.1 |
| Cc1ccc(-c2nc(-c3ccccn3)no2)cc1Cl | 102 |
| CCN(CC)S(=O)(=O)c1cccc(C(=O)N/N=C(\C)c2ccc(O)cc2O)c1 | 27.3 |
| CC(C)Cc1ccc(C(C)C(N)=NCCc2ccccc2)cc1 (centres undefined) | 97.4 |
| O=C(N/N=C/c1sc(N2CCOCC2)nc1-c1ccccc1)c1cccc(S(=O)(=O)N2CCCC2)c1 | 63.5 |
| O=C(Nc1nc2cc3c(cc2s1)OCCO3)c1ccco1 | 97.8 |

| SMILES | inhibition [%] |
| --- | --- |
| O=C1C(Cl)=C(Nc2ccccc2)C(=O)c2ccccc21 | 102 |
| COc1ccc(-c2cc3nc(C)n(N)c(=O)c3s2)cc1 | 99.2 |
| COc1cc(OC)c2cc(C(=O)N/N=C/c3ccccc3O)[nH]c2c1 | 95.8 |
| CCN(CCO)c1ccc(N=Nc2cc(C)[nH]n2)cc1 | 95.5 |
| Cc1cc(/C=N/Nc2ncnc(N)c2[N+](=O)[O-])c(C)n1-c1ccccc1 | 93.6 |
| COc1ccccc1C(=O)Nc1nc2ccccc2[nH]1 | 99.2 |
| CCOc1ccc2nc(NC(=O)c3ccccn3)sc2c1 | 88 |
| CCCC(=O)NC(c1ccc(C(C)C)cc1)c1ccc2cccnc2c1O (centres undefined) | 95.6 |
| O=C(O)c1ccc(CN2C(=O)c3cccc4c([N+](=O)[O-])ccc(c34)C2=O)cc1 | 99 |
| Cc1c([N+](=O)[O-])cc(N2C(=O)C=CC2=O)cc1[N+](=O)[O-] | 102 |
| c1ccc(-c2nc(-c3ccccn3)no2)cc1 | 89.5 |
| CCn1nc(C)cc1-c1nnc(Sc2ncc([N+](=O)[O-])s2)n1C | 102 |
| O=C(CNC(=O)C(c1ccccc1)c1ccccc1)N/N=C/c1ccc(O)cc1O | 53.4 |
| Clc1ccccc1/C=C/c1nc(-c2ccccn2)no1 | 87.3 |
| O=C(CCl)N1c2ccccc2Sc2ccc3ccccc3c21 | 99.4 |
| O=C(/C=C\Nc1ccc2c(c1)OCO2)c1ccccn1 | 102 |
| O=C(Nc1cc(S(=O)(=O)N2CCOCC2)ccc1Cl)c1cc([N+](=O)[O-])ccc1Cl | 98.9 |
| CN(C)c1ccc(NC(=S)c2ccccn2)cc1 | 93.1 |
| CN(C)c1ccc(C=c2c3ccccc3n3c2cc(-c2ccccc2)[n+]3C)cc1 | 98.9 |

From PubChem BioAssay
